About 79,000 compounds went through this panel and 15% of them were active in at least one assay; those are over-represented in the sample as a whole. Active and inactive are the calls of the source. Cut-off read from the data, not from the text of the source: active = growth inhibition above about 70%; inactive = the rest.
Assays:
[1] = NCI Yeast Anticancer Drug Screen. Data for the mec2-1 strain (AID 157); conditions: S. cerevisiae mec2-1 strain, stronger effect = higher value
Summary of the method: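 Growth inhibition is read against vehicle-treated controls after compound exposure of the mec2-1 yeast strain, which is defective in DNA damage repair or cell cycle control.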

[2] = NCI Yeast Anticancer Drug Screen. Data for the rad14 strain (AID 159);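 note: 0% = growth of vehicle-treated control cultures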; conditions: S. cerevisiae rad14 strain growth inhibition, stronger effect = higher value
Summary of the method: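 Here, inhibition of yeast growth was measured after compound exposure, using a strain with a genetic defect in DNA damage repair and vehicle-treated cultures as the reference.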

[3] = NCI Yeast Anticancer Drug Screen. Data for the sgs1 mgt1 strain (AID 161);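 note: 0% = growth of cultures given vehicle only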; conditions: S. cerevisiae sgs1 mgt1 strain, stronger effect = higher value
Summary of the method: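 Growth of a repair-deficient yeast mutant was monitored after compound treatment and expressed as inhibition relative to vehicle-treated cultures.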

[4] = NCI Yeast Anticancer Drug Screen. Data for the CLN2oe strain (AID 163);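 note: 0% = growth of vehicle-only control cultures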; conditions: S. cerevisiae CLN2oe strain, stronger effect = higher value
Summary of the method: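 Compound-treated yeast; growth vs vehicle ctrl = % inhibition. Genetically altered strain (cell-cycle control).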

[5] = NCI Yeast Anticancer Drug Screen. Data for the cln2 rad14 strain (AID 165);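 note: 0% = growth equal to vehicle treated cultures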; conditions: S. cerevisiae cln2 rad14 strain, stronger effect = higher value
Summary of the method: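 Growth inhibition, relative to vehicle-treated controls, is the read-out. The test organism is a yeast strain with defined genetic alterations, cln2 rad14.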

[6] = NCI Yeast Anticancer Drug Screen. Data for the bub3 strain (AID 167); conditions: S. cerevisiae bub3 mutant strain, stronger effect = higher value
Summary of the method: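 Whole-cell yeast assay. The mutant strain was incubated with compounds, and growth inhibition was determined by comparison with vehicle-treated cells.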

[7] = NCI Yeast Anticancer Drug Screen. Data for the wt2 strain (AID 169);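 note: 0% = growth of vehicle-treated yeast cultures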; conditions: S. cerevisiae wt2 strain growth inhibition, stronger effect = higher value
Summary of the method: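 Compound exposure of yeast; growth compared with vehicle controls; inhibition reported.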

[8] = NCI Yeast Anticancer Drug Screen. Data for the mlh1 strain (AID 171);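 note: 0% = growth of vehicle-treated control cultures of the same strain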; conditions: S. cerevisiae mlh1 strain growth inhibition, stronger effect = higher value
Summary of the method: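 Compounds are applied to a genetically altered yeast strain, and its growth is compared with that of vehicle-treated cultures to give percent inhibition.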

[9] = NCI Yeast Anticancer Drug Screen. Data for the sgs1 strain (AID 173);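 note: 0% = growth of vehicle-only control cultures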; conditions: S. cerevisiae sgs1 mutant, stronger effect = higher value
Summary of the method: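 Compounds applied to genetically altered yeast; growth compared with vehicle-treated cultures to give % inhibition.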

[10] = NCI Yeast Anticancer Drug Screen. Data for the mlh1 rad18 strain (AID 175); conditions: S. cerevisiae mlh1 rad18 strain growth inhibition, stronger effect = higher value
Summary of the method: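 Cells of a genetically altered yeast strain, deficient in DNA damage repair, were treated with compound. Their growth was then compared with that of vehicle-treated cultures to give inhibition.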

[11] = NCI Yeast Anticancer Drug Screen. Data for the rad52 strain (AID 147);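 note: 0% = growth of vehicle-treated control cultures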; conditions: S. cerevisiae rad52 mutant growth inhibition, stronger effect = higher value
Summary of the method: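 DNA repair-defective yeast; compound exposure; growth scored against vehicle controls.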

[12] = NCI Yeast Anticancer Drug Screen. Data for the wt1 strain (AID 149);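 note: 0% = growth of vehicle-treated wt1 cultures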; conditions: S. cerevisiae wt1 strain (SPY 50644) growth inhibition, stronger effect = higher value
Summary of the method: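 Measured: growth of wt1 yeast under compound versus vehicle treatment, reported as inhibition.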

[13] = NCI Yeast Anticancer Drug Screen. Data for the rad50EPP+ strain (AID 151);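 note: 0% = growth of vehicle-treated control cultures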; conditions: S. cerevisiae rad50 mutant strain, stronger effect = higher value
Summary of the method: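 rad50EPP+ yeast treated with test compounds. Readout: growth vs vehicle control.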

[14] = NCI Yeast Anticancer Drug Screen. Data for the rad50 strain (AID 155);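 note: 0% = growth of vehicle-only cultures of the same strain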; conditions: S. cerevisiae rad50 strain growth inhibition, stronger effect = higher value
Summary of the method: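 Growth of the mutant yeast was measured after compound exposure and referenced to vehicle-treated cultures.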

[15] = NCI Yeast Anticancer Drug Screen. Data for the rad18 strain (AID 177); conditions: S. cerevisiae rad18 mutant growth inhibition, stronger effect = higher value
Summary of the method: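 Compounds are applied to a repair-deficient yeast strain, and growth is compared with that of vehicle-treated cultures to give percent inhibition.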

[16] = at 5.0 µM (retest, dose inferred, filed as 0.5)
[17] = at 50.0 µM (retest, dose inferred, filed as 5.0)

Measured: growth inhibition

CCOC(=O)CNC(=O)c1[nH]cnc1/N=N/N(C)C
active: [1]; at 100.0 µM 98% | [2]; at 100.0 µM 97% | [3]; at 50.0 µM 89.5% | [4]; at 100.0 µM 98% | [5]; at 50.0 µM 90.5% | [6]; [17] 96% | [6]; at 50.0 µM 91.4% | [6]; at 100.0 µM 98% | [7]; at 100.0 µM 97% | [8]; at 100.0 µM 98% | [9]; at 100.0 µM 98% | [10]; at 50.0 µM 71.5%
inactive: [2]; at 1.2 µM 2% | [2]; at 3.7 µM 2% | [2]; at 11.0 µM 1% | [2]; at 33.0 µM 1% | [3]; [16] -12% | [3]; [17] -7% | [4]; at 1.2 µM 26% | [4]; at 3.7 µM 23% | [4]; at 11.0 µM 17% | [4]; at 33.0 µM 44% | [5]; [16] -1% | [5]; [17] 35% | [6]; at 1.2 µM 22% | [6]; at 3.7 µM 31% | [6]; [16] 3% | [6]; at 11.0 µM 29% | [6]; at 33.0 µM 62% | [7]; at 1.2 µM -2% | [7]; at 3.7 µM 1% | [7]; at 11.0 µM 0% | [7]; at 33.0 µM 1% | [8]; at 1.2 µM 13% | [8]; at 3.7 µM 5% | [8]; at 11.0 µM 4% | [8]; at 33.0 µM 2% | [9]; at 1.2 µM 10% | [9]; at 3.7 µM 1% | [9]; at 11.0 µM -2% | [9]; at 33.0 µM 9% | [10]; [16] -30% | [10]; [17] 59%

COC(=O)CSc1nnc(CSc2ccc(Cl)cc2)n1-c1ccccc1
inactive: [11]; at 1.2 µM 1% | [11]; at 3.7 µM 3% | [11]; at 11.0 µM 5% | [11]; at 33.0 µM 12% | [11]; at 100.0 µM 5% | [12]; at 1.2 µM -1% | [12]; at 3.7 µM -2% | [12]; at 11.0 µM -3% | [12]; at 33.0 µM 0% | [12]; at 100.0 µM 2% | [13]; at 1.2 µM -2% | [13]; at 3.7 µM 0% | [13]; at 11.0 µM -2% | [13]; at 33.0 µM -5% | [13]; at 100.0 µM -11% | [14]; at 1.2 µM 2% | [14]; at 3.7 µM 4% | [14]; [16] -16% | [14]; at 11.0 µM 9% | [14]; at 33.0 µM 15% | [14]; [17] 15% | [14]; at 50.0 µM 6.25% | [14]; at 100.0 µM 12% | [1]; at 1.2 µM -3% | [1]; at 3.7 µM -1% | [1]; [16] -9% | [1]; at 11.0 µM 3% | [1]; at 33.0 µM 10% | [1]; [17] 18% | [1]; at 50.0 µM 16.9% | [1]; at 100.0 µM 12% | [2]; at 1.2 µM 0% | [2]; at 3.7 µM 2% | [2]; at 11.0 µM 10% | [2]; at 33.0 µM 15% | [2]; at 100.0 µM 13% | [3]; [16] -11% | [3]; [17] 68% | [3]; at 50.0 µM 58.5% | [4]; at 1.2 µM -2% | [4]; at 3.7 µM 6% | [4]; at 11.0 µM 14% | [4]; at 33.0 µM 19% | [4]; at 100.0 µM 19% | [5]; [16] -6% | [5]; [17] 43% | [5]; at 50.0 µM 44% | [6]; at 1.2 µM -1% | [6]; at 3.7 µM 6% | [6]; [16] 7% | [6]; at 11.0 µM 22% | [6]; at 33.0 µM 46% | [6]; at 100.0 µM 57% | [7]; at 1.2 µM -1% | [7]; at 3.7 µM 1% | [7]; at 11.0 µM -1% | [7]; at 33.0 µM 1% | [7]; at 100.0 µM 4% | [8]; at 1.2 µM -1% | [8]; at 3.7 µM -1% | [8]; at 11.0 µM 2% | [8]; at 33.0 µM 9% | [8]; at 100.0 µM 14% | [9]; at 1.2 µM -2% | [9]; at 3.7 µM -3% | [9]; at 11.0 µM 2% | [9]; at 33.0 µM 13% | [9]; at 100.0 µM 15% | [10]; [16] -11% | [10]; [17] 32% | [10]; at 50.0 µM 7% | [15]; at 1.2 µM -1% | [15]; at 3.7 µM 2% | [15]; at 11.0 µM 4% | [15]; at 33.0 µM 8% | [15]; at 100.0 µM 9%
active: [6]; [17] 75% | [6]; at 50.0 µM 74.5%
